Sampled rows, rich in hits. Any-hit rate of the full collection: about 7.3%.
Luc counter: Kinase-Glo luciferase inhibition (counter-screen); Q27757; Kinase-Glo luciferase, ATP luminescence, 8 min; Potency, µM (doses to about 38.3 µM), inactives show at the highest dose activity change, negative = inhibition, actives largely listed as inhibitors; 200,000 compounds, 0.28% hits; AID 1379; also: % is scaled to controls: 0 for no effect and ±100 for the full control effect; nearly all actives have a fitted effect of over 60% in size
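Substrate mix (final 50 mM imidazole pH 7.2, 50 mM KCl, 7 mM MgCl2, 10 uM ATP, 0.01% Tween 20, 0.05% BSA) plus pin-tool compound, then Kinase-Glo detection mix; 8 min ambient, luminescence read.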
FLuc modulator: counter-screen for miR-21 project: firefly luciferase inhibitors or activators | P08659 | purified FLuc, Km substrates, luminescence inhibition | Potency, µM (top dose mostly 57.5 µM), without a hit: at the highest dose activity change, negative = inhibition, most hits filed as inhibitors | 360,000 compounds, 6.9% hits;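 also: plate controls were vehicle for no effect and reference inhibitor for full effect; nearly all actives have a fitted effect of over 55% in size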
Target sequence (P08659 whole entry, looked up): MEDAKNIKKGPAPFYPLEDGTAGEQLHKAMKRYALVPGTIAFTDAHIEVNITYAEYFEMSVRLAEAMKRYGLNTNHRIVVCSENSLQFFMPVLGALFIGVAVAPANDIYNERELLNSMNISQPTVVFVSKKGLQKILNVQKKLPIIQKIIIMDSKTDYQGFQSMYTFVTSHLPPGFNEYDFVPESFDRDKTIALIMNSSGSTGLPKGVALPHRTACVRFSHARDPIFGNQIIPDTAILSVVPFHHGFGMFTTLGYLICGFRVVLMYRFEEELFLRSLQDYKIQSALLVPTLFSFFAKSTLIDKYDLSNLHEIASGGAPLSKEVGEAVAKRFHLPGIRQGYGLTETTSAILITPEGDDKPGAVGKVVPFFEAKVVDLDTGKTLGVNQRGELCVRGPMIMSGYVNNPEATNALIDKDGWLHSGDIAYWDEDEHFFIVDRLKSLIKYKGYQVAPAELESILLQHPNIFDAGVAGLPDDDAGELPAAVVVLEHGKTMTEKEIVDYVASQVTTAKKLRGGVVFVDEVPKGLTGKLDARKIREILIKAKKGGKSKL
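Purified P. pyralis luciferase, 10 nM final, with Km-level 10 uM D-luciferin and 10 uM ATP in 50 mM Tris acetate pH 7.5, 10 mM Mg acetate, 0.01% Tween-20, 0.05% BSA; 6-point qHTS titration about 60 µM downward; luminescence read.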
NPC1 prom act: activates the NPC1 promoter. 320,000 compounds, 2.4% hits. Potency, µM (titrated, usually from 9.22 µM), for the others: at the top dose activation, most hits filed as activators. AID 485313. Huh7 NPC1 promoter luciferase reporter, 24 h; also: % of control where 0% means no effect; nearly all actives have a fitted effect of over 60% in size
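Stably transfected Huh7 (NPC1 promoter→luciferase), 1500 cells/well in Opti-MEM + 10% FBS, 2 h settle, then compound 24 h at 37 °C. Luminescence after 10 min with Amplite reagent.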
SMN2 splice enh: increases expression of the SMN2 splice variant; 210,000 compounds, 2.8% hits; Potency, µM (series often up to 46.1 µM), for inactives: top-dose activity change, positive = activation, usual class: activators; AID 1458; HEK293 SMN2-luciferase splicing reporter, luminescence, 30-36 h; also: % of control where 0% means no effect; nearly all actives have a fitted effect of over 55% in size
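qHTS luciferase splicing reporter: luminescence rises when SMN2 exon 7 is included in transfected HEK293 cells. Compound exposure lasted 30-36 h at 37C, with 4.5 mM final sodium butyrate as control, followed by a ONE-Glo read.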
ELG1 genotoxic: inducers of genotoxicity in HEK293T ELG1-luciferase cells | HEK293T ELG1-luciferase reporter, luminescence, 16 h | Potency, µM (top dose mostly 46 µM), without a hit: at the highest dose activity change, positive = activation, hits mostly activators | 330,000 compounds, 1.3% hits; also: % of control where 0% means no effect; nearly all actives have a fitted effect of over 60% in size
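Genotoxic stress is detected as increased luminescence from luciferase-tagged ELG1 in HEK293T cells, measured with ONE-Glo after a 16 hr treatment at 37 °C.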
Rab9 promoter act: Rab9 promoter activation; Huh7 Rab9 promoter-luciferase reporter, luminescence, 24 h; 320,000 compounds, 2.8% hits; Potency, µM (titrated, usually from 9.22 µM), for inactives: at the highest dose activation, negative = inhibition, most hits filed as activators; also: % of control where 0% means no effect; nearly all actives have a fitted effect of over 60% in size
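Cell-based reporter: Huh7 stable for Rab9 promoter-driven luciferase, plated in reduced-serum medium with 10% FBS at 1500 cells/well, compound-treated 24 h at 37 °C, luminescence read after 10 min reagent.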
Active calls of the source: *; ? = inconclusive; nt = no result shown; [ ] = dose if it differs, or a comment. Calls follow the shape of the dose curve; as a rule, active = well fitted curve in the direction sought with a large enough effect; inconclusive = small, poorly fitted or top-dose-only effect, or another doubt; inactive = no such curve, though single readings can be large; an effect the other way counts as inactive or inconclusive. Potency is read from the fitted curve at half-maximal effect.

SMILES	Luc counter	FLuc modulator	NPC1 prom act	SMN2 splice enh	ELG1 genotoxic	Rab9 promoter act
O=c1[nH]c(S)c(/C=C2\C=Nc3ccccc32)s1	nt	15µM*	2%	nt	6%	-2%
C=CCn1c(C)cc(C(=O)CSc2nnc(C3CC3)n2C2CC2)c1C	nt	3µM*	17%	nt	11%	15%
COc1ccc(N(CC(=O)NCCc2ccc(C)cc2)S(=O)(=O)c2c(C)nn(C)c2C)cc1	nt	-8%	nt	2%	nt	nt
COc1ccc(C(=O)NCCn2ccc3ccccc32)cc1	-5%	11µM*	?	13µM*	?	1.4µM*
CS(=O)(=O)NCc1ccc(C(=O)NCCOc2ccccc2)cc1	4%	19µM*	4µM*	11µM*	?	3.5µM*
O=C(Nc1ccc(NC(=O)C2CCCCC2)nc1)c1ccccn1	-30%	17µM*	?	22µM*	?	3.5µM*
O=C(NC1=NCCS1)c1csc2ccccc12	-17%	-27%[2.3 µM]	2.2µM*	11µM*	?	1.6µM*
CCN(CC)c1ccc(NC(=O)c2ccccc2F)cc1	0%	6µM*	?	11µM*	?	0.56µM*
CC(Oc1ccccc1)C(=O)NC1=NCCS1 (configuration not stated)	-6%	15µM*	?	14µM*	?	3.2µM*
Cc1ccc2nc(-c3ccc(NC(=O)COC(=O)c4ccc(=O)[nH]c4)cc3)sc2c1	-2%	3.4µM*	0.35µM*	1.6µM*	2.3µM*	0.56µM*
CNC(=S)Nc1cccc(-c2cnc3ccccc3n2)c1	nt	17µM*	?	nt	?	?
C/C(=N\NC1=NCCN1)c1ccc(Cl)cc1	nt	3%	-4%	nt	0%	-3%
CCCCC(=O)OCc1nc2ccccc2s1	-4%	21µM*	-1%	10%	9%	15%
c1nc(Nc2ccc(N3CCOCC3)cc2)c2ccsc2n1	nt	17µM*	3.2µM*	nt	16%	?
Cc1ccc(C(=O)NC(=S)Nc2ccc(N3CCOCC3)cc2)c(C)c1	3%	-15%	-3%	125%	7%	-9%
Cc1ccc2nc3n(c(=O)c2c1)CCCCC3	-8%	?	15%	?	15%	20%
COc1ccc(C(=O)Nc2nccs2)cc1	nt	19µM*	2.2µM*	nt	?	3.2µM*
O=c1[nH]c2ccccc2c2cn(-c3ccccc3)nc12	nt	13µM*	2.8µM*	nt	?	?
C=C(C(=O)OC)C(NC(=O)OC)c1ccccc1 (configuration not stated)	2%	nt	nt	-3%	nt	nt
Cc1ccc(Cl)cc1N1CCN(C(=O)c2c(C)oc3ncnc(N4CCCCC4)c23)CC1	nt	-9%	nt	nt	nt	nt
CCOC(=O)c1cnc2c(C(=O)OCC)cnn2c1N	nt	?	?	nt	9%	4µM*
CN(C)CCn1c(=S)[nH]c2ccccc2c1=O	-1%	0%	14%	11%	5%	1%
CCCN(CCC)c1ccc(/C=C/c2ccc3cc(OCC)ccc3n2)cc1	nt	6.7µM*	?	nt	10%	2.2µM*
Nc1nc2ccccc2cc1-c1cccs1	nt	11µM*	4.5µM*	nt	?	?
Cc1ccn2cc(-c3ccc(S(=O)(=O)N4CCOCC4)cc3)nc2c1	0%	?	?	8%	7%	?
SMILES	Luc counter	FLuc modulator	NPC1 prom act	SMN2 splice enh	ELG1 genotoxic	Rab9 promoter act
CCCCOc1ccc(-c2nc(SCC(N)=O)n[nH]2)cc1	-1%	11µM*	?	10%	12%	25%
COc1ccc2nc3c(nc2c1)C(=O)c1ccccc1-3	-8%	nt	nt	nt	nt	nt
O=c1[nH]c(-c2cccnc2)nc2ccccc12	-1%	-2%	0%	1%	0%	-7%
CCOC(=O)c1sc2nc3c(SCC(=O)O)cc(C(=O)c4cc(F)ccc4O)cn3c(=O)c2c1C	3%	8.5µM*	1%	23%	4%	-3%
Cc1ccc(-n2c(C)cc(C(=O)OCC(=O)N3CCOCC3)c2C)cc1	nt	nt	nt	nt	3%	nt
COc1cc(/C=N/N2CCOCC2)ccc1OCc1ccccc1	-2%	-17%	0%	?	14%	7%
CC(C)(C)c1ccc(C(=O)c2c[nH]c(C(=O)O)c2)cc1	2%	2.1µM*	?	13µM*	13%	?
Cc1cc(-c2ccc(Cl)cc2)n2nc(N)nc2n1	4%	3%[2.3 µM]	-3%	nt	?	2%
Cc1oc2ccc(O)cc2c1C(=O)c1ccc(Cl)cc1	-2%	?	0%	-21%	-2%	17%
C=CCn1c(C)cc(C(=O)CN2NS(=O)(=O)c3ccccc3C2=O)c1C	3%	1.7µM*	18%	-15%	21µM*	?
Cc1c(C(=O)NC2CCCCC2C)oc2ccccc12 (configuration not stated)	nt	13µM*	-1%	nt	-17%	5%
N/C(=N\OC(=O)COc1ccccc1Cl)c1ccccn1	-9%	4.8µM*	3.2µM*	13µM*	9.2µM*	2.5µM*
COc1cccc(-c2nn(-c3ccccc3)cc2/C=C(/NC(=O)c2ccccc2)C(=O)O)c1	nt	27µM*	-1%	nt	1%	-1%
COc1ccc(CNC(=O)c2ccc(CSc3nc4ccncc4n3Cc3ccccc3F)cc2)cc1	nt	-15%	nt	-9%	nt	nt
COc1ccc(-c2nnc(SCC(=O)N3CCCCC3)o2)cc1	nt	?	?	13%	?	?
Oc1ccc(-c2nnc(SCc3ccccc3)o2)cc1	nt	27µM*	?	nt	?	9%
COc1ccc(OCCC(=O)N2CCN(C)CC2)cc1	nt	-3%	-5%	nt	2%	-5%
O=C(c1csnn1)N1CCC2(CCCN(c3cccc(-c4ccccc4)c3)C2)CC1	2%	nt	nt	3%	nt	nt
CCCCCCc1cc2cc(C(N)=O)c(=N)oc2cc1O	-3%	17µM*	2%	-2%	-8%	-1%
Cc1cc2nc(C3CCN(C(=S)NCC(C)C)CC3)[nH]c2cc1C	-8%	17µM*	0%	-3%	3%	-1%
CC1(C)Cc2nc3sc4c(SCC(=O)NCc5ccccc5)ncnc4c3cc2CO1	-4%	2.7µM*	26%	?	4.1µM*	23%
